Screening data (PubChem)
An excerpt weighted towards active compounds, which were near 3.4% of everything screened.
m-calpain inh: calpain II (pig) inhibition; inhibition, % at 16 µM; purified calpain II, fluorogenic peptide substrate, 30 min; AID 1236; 220,000 compounds, 0.37% hits;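 active = inhibition above about 50%, limit read from the data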
NCF1 inh: blocks human p47phox regulatory protein of NADPH oxidases; P14598; p47phox/p22phox peptide binding, fluorescence polarization, 2 h; inhibition, % at 24.7 µM; 220,000 compounds, 0.53% hits; AID 1274;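 active = inhibition above about 30%, limit read from the data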;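 also: 0% = p47phox with labelled peptide and 100% = labelled peptide alone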
14-3-3 Bad PPI: disrupts binding of bovine 14-3-3 zeta to phospho-Bad peptide; 220,000 compounds, 0.71% hits; P63103; inhibition, % at 21.7 µM; TR-FRET 14-3-3zeta/Dy647-pBad peptide displacement, 1 h; AID 781;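 active = inhibition above about 70%, limit read from the data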;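 also: 0% = full 14-3-3 plus peptide FRET controls and 100% = background without 14-3-3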
Target sequence (P63103 whole entry, looked up): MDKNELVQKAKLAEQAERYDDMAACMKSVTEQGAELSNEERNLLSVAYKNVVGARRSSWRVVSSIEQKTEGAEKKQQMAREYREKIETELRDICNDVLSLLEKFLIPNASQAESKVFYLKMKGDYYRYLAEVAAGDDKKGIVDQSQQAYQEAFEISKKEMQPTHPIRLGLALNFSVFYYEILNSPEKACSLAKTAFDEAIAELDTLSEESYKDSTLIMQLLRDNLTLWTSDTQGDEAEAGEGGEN
Bim-Mcl-1: human Bim-Mcl-1 interaction inhibition; Bead-based flow cytometry, Bim peptide-Mcl-1 binding; 190,000 compounds, 0.1% hits; inhibition, % at 10 µM; AID 1009; in the data active = inhibition above about 40%;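 also: 0% = no compound tracer wells and 100% = peptide blocker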
Target sequence (Q07820 whole entry, looked up): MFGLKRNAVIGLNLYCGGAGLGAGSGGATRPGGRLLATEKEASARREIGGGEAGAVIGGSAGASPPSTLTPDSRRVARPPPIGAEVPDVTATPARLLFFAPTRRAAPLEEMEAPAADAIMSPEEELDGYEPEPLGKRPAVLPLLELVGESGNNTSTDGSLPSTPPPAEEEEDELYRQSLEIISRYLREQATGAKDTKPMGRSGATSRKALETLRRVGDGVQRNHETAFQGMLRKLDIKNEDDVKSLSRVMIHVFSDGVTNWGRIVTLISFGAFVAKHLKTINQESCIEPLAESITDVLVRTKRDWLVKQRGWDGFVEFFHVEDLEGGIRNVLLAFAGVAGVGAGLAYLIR
Mcl1 Noxa PPI: disrupts binding of human Mcl-1 to Noxa peptide. TR-FRET Mcl-1/Noxa peptide binding, 2 h. inhibition, % at 21.7 µM. 220,000 compounds, 1.5% hits. AID 1022;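 active = compounds that cut the protein-peptide binding signal by more than 50% relative to plate controls in a single-dose test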;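 also: His-tagged Mcl-1 with rhodamine Noxa BH3 peptide and terbium anti-His antibody; 0% = Mcl-1 plus Noxa peptide wells and 100% = peptide-only wells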
Mcl1 Bid PPI: disrupts binding of human Mcl-1 to Bid peptide; AID 1021; inhibition, % at 21.7 µM; Q07820; TR-FRET Mcl-1/Bid-Dy647 peptide binding, 1536-well; 220,000 compounds, 0.97% hits;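 active = compounds that cut the binding signal by more than half at the single screening dose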;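 also: His-tagged Mcl-1 with europium anti-His antibody binding Bid BH3 peptide; 0% = Mcl-1 plus peptide wells and 100% = peptide-only wells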
Numbers without * were called inactive.

`Cn1c(N2CCCC2)nc2c1c(=O)n(Cc1ccc(F)cc1)c(=O)n2C` gave m-calpain inh -3, NCF1 inh 9, 14-3-3 Bad PPI -3, Bim-Mcl-1 3, Mcl1 Noxa PPI 2 and Mcl1 Bid PPI -21.
COc1ccc(/C=C/C(=O)NCC(=O)N/N=C/c2cc(Br)ccc2OC)cc1 was read as m-calpain inh 19, NCF1 inh 101*, 14-3-3 Bad PPI 5, Bim-Mcl-1 -4, Mcl1 Noxa PPI -22 and Mcl1 Bid PPI 6.
`COc1ccc(C(=O)NCCSc2ccccc2)cc1OC` gave m-calpain inh -29, NCF1 inh -4, 14-3-3 Bad PPI 61, Bim-Mcl-1 0, Mcl1 Noxa PPI 0 and Mcl1 Bid PPI -22.
For NC(=S)n1[nH]c(-c2ccc([N+](=O)[O-])cc2)c(N=Nc2cccc([N+](=O)[O-])c2)c1=O the results were m-calpain inh -3, NCF1 inh -2, 14-3-3 Bad PPI 91*, Bim-Mcl-1 1, Mcl1 Noxa PPI 85* and Mcl1 Bid PPI 82*.
Screening Cc1nnc(SCC(=O)N2N=C(c3ccc(Cl)cc3)CC2c2ccco2)[nH]c1=O (stereo unspecified) returned m-calpain inh -9, NCF1 inh -53, 14-3-3 Bad PPI -11, Bim-Mcl-1 4, Mcl1 Noxa PPI 53* and Mcl1 Bid PPI -64.
For CN1CCN(c2ccc(Cl)cc2NC(=O)c2ccc(S(=O)(=O)N3CCCCCC3)cc2)CC1 the results were m-calpain inh -123, NCF1 inh -5, 14-3-3 Bad PPI 25, Bim-Mcl-1 0, Mcl1 Noxa PPI 74* and Mcl1 Bid PPI -45.
Screening CSc1nc2nc(-c3ccccc3)cc(=O)n2[nH]1 returned m-calpain inh -35, NCF1 inh 3, 14-3-3 Bad PPI 79*, Bim-Mcl-1 5, Mcl1 Noxa PPI -9 and Mcl1 Bid PPI -4.
Screening Cn1c(CSCc2ccc(Cl)cc2)nnc1SCC(=O)Nc1nccs1 returned m-calpain inh 16, NCF1 inh 4, 14-3-3 Bad PPI -11, Bim-Mcl-1 1, Mcl1 Noxa PPI 18 and Mcl1 Bid PPI 7.
`COCCCNC(=O)/C(C#N)=C/c1ccc(OCC(=O)O)c(OC)c1` gave m-calpain inh 6, NCF1 inh -2, 14-3-3 Bad PPI 26, Bim-Mcl-1 1, Mcl1 Noxa PPI 100* and Mcl1 Bid PPI 32.
Nn1c(Cc2cccc3ccccc23)nnc1SCCOc1ccc(F)cc1 was read as m-calpain inh 34, NCF1 inh -8, 14-3-3 Bad PPI 2, Bim-Mcl-1 0, Mcl1 Noxa PPI 16 and Mcl1 Bid PPI 3.
CCOC(=O)Nc1cc(NC(=O)OCC)c(C)nc1C was read as m-calpain inh -3, NCF1 inh 1, 14-3-3 Bad PPI -2, Mcl1 Noxa PPI 17 and Mcl1 Bid PPI 7.
Screening CN(C)c1ccc(C(c2nnnn2C(C)(C)C)N2CCc3ccccc3C2)cc1 (stereo unspecified) returned m-calpain inh -6, NCF1 inh -7, 14-3-3 Bad PPI 13, Bim-Mcl-1 0, Mcl1 Noxa PPI 68* and Mcl1 Bid PPI -10.
Screening COc1ccc(C(=O)NC(=S)Nc2ccc3oc(=O)ccc3c2)cc1 returned m-calpain inh 8, NCF1 inh 9, 14-3-3 Bad PPI 54, Bim-Mcl-1 -3, Mcl1 Noxa PPI -4 and Mcl1 Bid PPI 45.
CCc1ccc(OCc2cnc(Cl)s2)cc1 was read as m-calpain inh -8, NCF1 inh -15, 14-3-3 Bad PPI -17, Bim-Mcl-1 0, Mcl1 Noxa PPI -3 and Mcl1 Bid PPI -13.
Screening Cc1ccsc1/C=C/C1=Cc2c(sc(NC(=O)CSc3n[nH]c(N)n3)c2C#N)C(C)(C)C1 returned m-calpain inh -124, NCF1 inh 21, 14-3-3 Bad PPI -1, Bim-Mcl-1 3, Mcl1 Noxa PPI 89* and Mcl1 Bid PPI -25.
`O=C(Nc1ccc(OC(F)F)c(Cl)c1)Nc1ccc2c(c1)OCO2` gave m-calpain inh 21, NCF1 inh 7, 14-3-3 Bad PPI 5, Bim-Mcl-1 -5, Mcl1 Noxa PPI 21 and Mcl1 Bid PPI 1.
Screening CCOc1ccccc1NC(=O)CN(C)S(=O)(=O)c1cnc[nH]1 returned m-calpain inh -26, NCF1 inh -8, 14-3-3 Bad PPI -6, Bim-Mcl-1 1, Mcl1 Noxa PPI -20 and Mcl1 Bid PPI -2.
For O=C(CNC(=O)c1cccs1)NCC(=O)OCc1ccccc1Br the results were m-calpain inh 16, NCF1 inh 6, 14-3-3 Bad PPI -1, Bim-Mcl-1 -2, Mcl1 Noxa PPI 15 and Mcl1 Bid PPI 3.
`O=S(=O)(NCC1CCCO1)c1ccc(S(=O)(=O)N(Cc2ccc(F)cc2)Cc2ccco2)cc1` (stereo unspecified) gave m-calpain inh 21, NCF1 inh -1, 14-3-3 Bad PPI -3, Bim-Mcl-1 0, Mcl1 Noxa PPI -9 and Mcl1 Bid PPI -14.
Screening CC(C)c1ccccc1NC(=S)NN(Cc1ccccc1)c1ccccc1 returned m-calpain inh 50*, NCF1 inh -1, 14-3-3 Bad PPI 0, Bim-Mcl-1 -3, Mcl1 Noxa PPI 8 and Mcl1 Bid PPI -73.
O=C(CN1CCN(C2CCCCC2)CC1)Nc1ccccc1-c1ccccc1 was read as m-calpain inh -9, NCF1 inh 1, 14-3-3 Bad PPI 83*, Bim-Mcl-1 0, Mcl1 Noxa PPI 8 and Mcl1 Bid PPI 44.
`Cc1[nH]c2ccccc2c1/C=C/c1nc2ccccc2c(=O)[nH]1` gave m-calpain inh -23, NCF1 inh -7, 14-3-3 Bad PPI 82*, Mcl1 Noxa PPI 74* and Mcl1 Bid PPI 64*.
`O=[N+]([O-])c1ccc(O)c(/C=N/Nc2nn[nH]n2)c1` gave m-calpain inh 22, NCF1 inh -4, 14-3-3 Bad PPI -16, Bim-Mcl-1 3, Mcl1 Noxa PPI 2 and Mcl1 Bid PPI -78.
For CC(C)N1CCc2c(sc(NC(=S)NC(=O)c3ccccc3)c2C#N)C1 the results were m-calpain inh 2, NCF1 inh -147, 14-3-3 Bad PPI -6, Bim-Mcl-1 -9, Mcl1 Noxa PPI 35 and Mcl1 Bid PPI -23.
Screening CC(C)Cn1c2c(c(=O)[nH]c1=O)C(NS(=O)(=O)c1ccc(Cl)cc1)(C(F)(F)F)C(=O)N2 (stereo unspecified) returned m-calpain inh -4, NCF1 inh -13, 14-3-3 Bad PPI 5, Mcl1 Noxa PPI -34 and Mcl1 Bid PPI -77.
`O=C(O)CCN1C(=O)/C(=C/c2cn(-c3ccccc3)nc2-c2cccs2)SC1=S` gave m-calpain inh 1, NCF1 inh -95, 14-3-3 Bad PPI 76*, Bim-Mcl-1 -2, Mcl1 Noxa PPI 88* and Mcl1 Bid PPI 84*.
`O=C(CSc1n[nH]c(=O)[nH]c1=O)Nc1ccc2c(c1)C(=O)c1ccccc1C2=O` gave m-calpain inh -18, NCF1 inh 1, 14-3-3 Bad PPI 46, Mcl1 Noxa PPI 101* and Mcl1 Bid PPI 61*.
